# Screens from PubChem.
# Sampled rows, rich in hits. Any-hit rate of the full collection: about 1.5%.
# ABCB6 inh MLPCN – ABCB6 transporter inhibitors, primary screen, K562-ABCB6 cells, flow cytometry, MLPCN library; fluorescence ratio to DMSO, % at 10 µM; K562-ABCB6 porphyrin accumulation, 1 h; hits give low values; actives 0.19% (n = 360,000); ATP-binding cassette sub-family B member 6 (Homo sapiens), Q9NP58;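 active = fluorescence ratio to DMSO below 75%, the collection mean minus 3 SD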;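 note: signal is porphyrin accumulated inside mitochondria; lower ratio means ABCB6 inhibition with less porphyrin fluorescence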
# Target sequence (Q9NP58 whole entry, looked up): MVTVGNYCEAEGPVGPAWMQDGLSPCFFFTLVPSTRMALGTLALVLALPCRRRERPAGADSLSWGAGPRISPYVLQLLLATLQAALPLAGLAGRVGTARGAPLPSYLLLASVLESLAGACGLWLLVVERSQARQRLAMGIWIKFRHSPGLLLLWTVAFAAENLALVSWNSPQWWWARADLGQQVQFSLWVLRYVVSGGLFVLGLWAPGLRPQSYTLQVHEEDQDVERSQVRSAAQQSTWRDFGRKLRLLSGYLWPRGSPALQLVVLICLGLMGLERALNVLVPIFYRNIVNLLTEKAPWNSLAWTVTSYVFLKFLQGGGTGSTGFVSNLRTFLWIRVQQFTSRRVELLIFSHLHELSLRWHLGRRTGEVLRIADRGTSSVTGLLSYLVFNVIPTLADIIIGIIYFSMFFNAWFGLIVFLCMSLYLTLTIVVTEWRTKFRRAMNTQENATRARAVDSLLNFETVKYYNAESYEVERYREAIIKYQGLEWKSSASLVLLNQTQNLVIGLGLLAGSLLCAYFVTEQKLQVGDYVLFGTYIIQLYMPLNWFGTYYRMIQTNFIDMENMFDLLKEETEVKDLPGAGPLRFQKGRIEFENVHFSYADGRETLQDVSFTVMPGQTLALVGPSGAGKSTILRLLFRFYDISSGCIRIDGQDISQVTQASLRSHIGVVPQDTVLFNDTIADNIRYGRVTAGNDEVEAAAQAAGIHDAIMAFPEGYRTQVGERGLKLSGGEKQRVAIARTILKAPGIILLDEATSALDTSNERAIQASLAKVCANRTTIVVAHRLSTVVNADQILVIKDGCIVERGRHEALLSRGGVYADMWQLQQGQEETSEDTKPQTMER
# DAGLB inhibitor – DAGLB lipase inhibitors, primary screen, biochemical, fluorescence, HTS | AID 504411, 2011 | HEK293T DAGLB membrane lysate, EnzChek fluorogenic substrate | inhibition, % at 5.17 µM | Diacylglycerol lipase-beta (Homo sapiens), Q8NCG7 | actives 0.059% (n = 340,000); in the data active = inhibition above about 34%
# hiPSC survival – enhancers of single-cell hiPSC survival, primary screen, ATPlite luminescence; survival enhancement, % at 20 µM; actives 0.044% (n = 360,000); 100% = ROCK inhibitor wells, 0% = DMSO; AID 602274, 2012; in the data active = survival enhancement above about 18%;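 note: cells exposed to compounds for 16 hours before the ATP read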
# ANO1 block – TMEM16A chloride channel inhibitors, primary screen, cell-based, HTS. HEK293 TMEM16A/YFP iodide influx fluorescence, ionomycin. normalized B-score (activity score, 25-100; higher = stronger inhibition) at 10 µM. actives 1.2% (n = 310,000). AID 588511, 2011;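 active = ratio plate-corrected score three or more library SD toward inhibition, starting fluorescence score within five deviations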;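 note: score derived from kinetic fluorescence span divided by baseline fluorescence per well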
# TMEM16A act – TMEM16A chloride channel activators or potentiators, primary screen, cell-based, HTS; actives 0.3% (n = 340,000); HEK293 TMEM16A/YFP-H148Q/I152L, iodide quench fluorescence; hits give low values; Anoctamin-1 (Mus musculus), Q8BHY3; AID 623877, 2012; B-score at 10 µM;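 active = fluorescence-ratio B-score plate-corrected deviation score at least 3 library SD below zero, with starting fluorescence score within 5 deviations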;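 note: channel opened by trigger with iodide after compound preincubation; score built on the fluorescence ratio of max minus min over baseline; more negative score means more quench and so TMEM16A activation or potentiation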
# A number is an active result; . = inactive; / = no result shown.
SMILES,ABCB6 inh MLPCN,DAGLB inhibitor,hiPSC survival,ANO1 block,TMEM16A act
CSc1ncc(C(=O)Nc2cccc(C)c2C)c(C)n1,.,.,.,.,.
Cc1cc(NC(=O)c2ccc(NC(=O)C3CCCO3)cc2)ccc1Br (stereo unspecified),.,.,.,.,.
O=C(c1ccccc1)N1CCN(c2ccc(Cl)cc2)CC1,.,.,.,.,.
Cn1cc(C(c2ccccc2OCC(=O)O)c2cn(C)c3ccccc23)c2ccccc21,.,.,.,25,.
O=S1(=O)CCC(NC(=S)Nc2ccc(Cl)cc2)C1 (stereo unspecified),73,.,.,.,.
O=C1/C(=C/c2ccc(O)cc2)SC(=S)N1CC1CCCO1 (stereo unspecified),.,.,.,.,-5.07
COc1ccc(-c2cc(C(F)(F)F)nc(SCCC(=O)N3CCN4CCCC4C3)n2)cc1 (stereo unspecified),.,.,.,.,.
Cc1sc2ncnc(N3CCN(c4ncccn4)CC3)c2c1C,.,.,.,.,.
CCCC(c1nnnn1Cc1cccs1)N1CCN(c2nc3ccccc3s2)CC1 (stereo unspecified),.,.,.,.,-13
COc1ccc2[nH]c3c(c2c1)CCN1C(=O)C(CC(=O)NCCCn2ccnc2)C[C@H](C(=O)N2CCCCC2)[C@@]31C (stereo partly specified),.,.,.,/,/
CCCCn1c(N)c(N(CC(C)C)C(=O)c2ccc3c(c2)NC(=O)C(C)S3)c(=O)[nH]c1=O (stereo unspecified),.,.,.,.,.
O=[N+]([O-])c1ccccc1S(=O)(=O)NCCC1=CCCCC1,.,.,.,25,.
CCCOc1ccc(/C=C2\SC(=S)N(CC3CCCO3)C2=O)cc1 (stereo unspecified),.,.,.,.,.
COc1ccc(-c2nc(SC(C)C(=O)NC3CC3)n[nH]2)cc1 (stereo unspecified),.,.,.,/,.
O=C(c1ccc(Cl)c(S(=O)(=O)N2CCc3ccccc32)c1)N1CCN(c2ccccc2O)CC1,.,.,.,/,.
Cc1cnc(NC(=O)c2cccs2)s1,.,.,.,.,.
CC1CCCC(C)N1C(=O)COC(=O)c1ccco1 (stereo unspecified),.,.,.,/,.
O=C(NC1CCN(Cc2ccccc2)CC1)c1cccc(S(=O)(=O)Nc2cc(C(F)(F)F)ccc2Cl)c1,.,.,.,25,.
COc1ccc(S(=O)(=O)Nc2ccc3c(c2)C(=O)N([C@H](C)CO)C[C@H](C)[C@@H](CN(C)C(=O)NC2CCCCC2)O3)cc1,.,.,22,/,.
CCSc1nnc(COc2ccccc2)n1CC,.,.,.,.,.
O=[N+]([O-])c1ccc(O)c(/C=N/n2cnc3ccccc32)c1,.,.,.,25,.
COCc1ccc(C(=O)Nc2cccc(S(=O)(=O)N(C)c3ccccc3)c2)cc1,.,.,.,/,.
COc1ccc(-c2nc(NCCN(C)C)nc3ccsc23)c(C)c1,.,/,.,/,/
COc1ccc(-c2n(CC(=O)OC3CC(C)CCC3C(C)C)c3ccccc3[n+]2C)cc1 (stereo unspecified),.,.,.,/,-6.1
CCC(C)(C)c1ccc(OCCCC[n+]2ccc(C)cc2)c(C(C)(C)CC)c1,/,/,/,100,/
SMILES,ABCB6 inh MLPCN,DAGLB inhibitor,hiPSC survival,ANO1 block,TMEM16A act
O=C(NCCCSc1ccccc1)c1cc(Cl)ccc1O,.,.,.,100,.
NS(=O)(=O)c1ccc(NCc2cc(Cl)ccc2OCc2ccc(F)cc2)cc1,.,.,.,25,.
CN1C=Nc2c(ncn2C2CCC(CO)O2)C1O (stereo unspecified),.,/,.,/,/
O=C(Nc1ccccc1)c1cc(C2CCCCN2S(=O)(=O)c2ccc(F)cc2F)on1 (stereo unspecified),.,/,.,/,/
COc1ccc(CCNC(=O)COC(=O)C2CC2C)cc1OC (stereo unspecified),.,.,.,/,-42
CC(C)c1cc(-c2cc(C(=O)NCc3ccccc3)on2)nc(NCC2CC2)n1,.,.,.,100,-6.6
CN(C)CCCn1c2c(c(SCC(=O)Nc3ccc4c(c3)OCO4)nc1=O)CCC2,.,.,.,.,.
CCOC(=O)c1cnc2ccc(OCC)cc2c1NCc1ccccc1,.,.,.,100,.
Cc1ccc(CCN2CC(C(=O)NCCCN3CCCCCC3)CC2=O)cc1 (stereo unspecified),.,.,22,.,.
NS(=O)(=O)c1ccc(CCNCc2cc(Br)ccc2OCc2ccccc2)cc1,.,.,.,100,.
COc1ccc(/C=N/N=C2/CC(C)(C)Cc3n[nH]c(=O)cc32)cc1,.,.,.,.,-9.1
CC(=O)c1ccc(N2CCN(C(=O)c3cc4c(s3)CCCC4)CC2)cc1,.,.,.,.,-37
COc1ccccc1CNC(=S)NC1CCCC1,69,.,.,.,.
NNC(=O)c1oc2nc(-c3ccco3)cc(-c3ccco3)c2c1N,.,/,.,.,.
Cc1ccc(OCC(=O)NNC(=S)NC(=O)c2ccc(Br)o2)c(C)c1,.,.,.,25,.
O=C1CCN(S(=O)(=O)c2cc(C(F)(F)F)ccc2Cl)CC1,.,.,.,/,.
CC(C)CC(=O)Nc1ccc(C(=O)CN2CCN(c3ccc(O)cc3)CC2)cc1,.,.,.,.,.
CCNC(=S)NCc1ccc(Cl)cc1,.,.,.,.,-9.6
COc1ccc(OC)c(NC(=O)C(CC(C)C)NC(=O)C2CCCCC2)c1 (stereo unspecified),.,.,24.5,.,.
Cc1ccccc1OCCC(=O)OCC(=O)NC1CCS(=O)(=O)C1 (stereo unspecified),.,.,.,.,.
COc1ccc(S(=O)(=O)Nc2cccc3c2O[C@H](CN(C)C(=O)Nc2c(C)noc2C)[C@@H](C)CN([C@H](C)CO)C3=O)cc1,.,.,.,/,.
COC(=O)C1=C(Nc2ccccc2NS(=O)(=O)c2ccc(C(F)(F)F)cc2Cl)CSC1,.,.,.,25,.
COc1ccc(S(=O)(=O)C(C#N)c2nc3ccccc3nc2N2CCCCC2)cc1 (stereo unspecified),.,.,.,100,.
CCCCn1c2nc3ccccc3nc2c2c(=O)n(C(C)CC)cnc21 (stereo unspecified),.,.,.,.,.
